# This is a sample that favours compounds with a hit; in the whole collection about 2.7% have one here.
# SENP8 block-1 = blocks human SENP8 cleavage of Nedd8 substrate | Q96LD8 | recombinant SENP8, Nedd8 substrate fluorescence | inhibition, % at 20 µM | 0.64% of 360,000 active | AID 602440; in the data active = inhibition mostly above about 40%, no sharp cut-off; inactive = mostly below about 27%
# SENP8 block-2 = blocks the human protease SENP8; Q96LD8; purified SENP8, Z-RLRGG-aminoluciferin cleavage, luminescence; inhibition, % at 10 µM; 1.2% of 330,000 active; in the data active = inhibition above about 50%
# SENP7 inh = blocks the human protease SENP7; recombinant SENP7, Z-RLRGG-aminoluciferin luminescence, 40 min; inhibition, % at 5 µM; AID 434973; Q9BQF6; 1.5% of 330,000 active;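 active = inhibition above about 50% at the single test dose, limit read from the data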;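 also: plate controls were DMSO with enzyme for no effect and no enzyme buffer wells for full effect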
# Target sequence (Q9BQF6 706-1050 limits assumed): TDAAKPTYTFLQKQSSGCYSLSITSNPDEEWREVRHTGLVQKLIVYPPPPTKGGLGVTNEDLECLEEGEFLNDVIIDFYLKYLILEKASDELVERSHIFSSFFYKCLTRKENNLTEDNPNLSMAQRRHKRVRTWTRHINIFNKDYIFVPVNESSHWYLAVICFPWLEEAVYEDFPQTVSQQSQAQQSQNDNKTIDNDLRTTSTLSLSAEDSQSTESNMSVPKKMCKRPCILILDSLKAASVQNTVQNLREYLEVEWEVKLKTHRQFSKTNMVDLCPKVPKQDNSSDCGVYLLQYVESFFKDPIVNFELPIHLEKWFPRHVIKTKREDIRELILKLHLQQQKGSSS
# HSP90 inh = HSP90 refolding inhibition in rabbit reticulocyte lysate; luciferase refolding luminescence, 3 h; inhibition, % at 5.6 µM; 0.91% of 290,000 active; AID 1789;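 active = inhibition above the screen-wide mean plus 3 SD, computed separately per campaign, cut at about 16% in these data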;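 also: 0% = DMSO wells and 100% = 60 µM geldanamycin wells; inhibitors lower the luminescence because luciferase stays unfolded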
# SENP6 block = inhibitors of human SENP6 protease | Recombinant SENP6 catalytic domain, aminoluciferin luminescence | inhibition, % at 10 µM | 1.8% of 330,000 active;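 active = inhibition above about 50% at the single tested dose, limit read from the data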;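 also: plate controls were DMSO wells with enzyme for no effect and DMSO wells lacking enzyme for full effect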
# SENP8 confirm = human SENP8 inhibition, confirmed; Recombinant SENP8, Z-RLRGG-aminoluciferin luminescence, 60 min; inhibition, % at 12.5 µM; 40% of 6,200 active; shares compounds with SENP7 inh; AID 488912;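 active = mean inhibition across replicates above about 50%, limit read from the data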
# SENP6 confirm = confirmation of human SENP6 protease inhibitors. 58% of 6,200 active. inhibition, % at 12.5 µM. shares compounds with SENP7 inh. recombinant SENP6, Z-RLRGG-aminoluciferin luminescence
# SENP7 confirm = confirmation of human SENP7 protease inhibitors | inhibition, % at 12.5 µM | 69% of 6,200 active | shares compounds with SENP7 inh | recombinant SENP7, Z-RLRGG-aminoluciferin luminescence, 40 min
# Casp3 SENP sel = inhibits human caspase-3 in SENP selectivity test; inhibition, % at 12.5 µM; purified caspase-3, Z-DEVD-aminoluciferin luminescence, 60 min; AID 488918; shares compounds with SENP7 inh; 60% of 6,200 active;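 active = mean inhibition above about 50%, limit read from the data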;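 also: plate controls were enzyme with DMSO for no effect and wells without caspase-3 for full effect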
# Target sequence (P42574 28-227 limits assumed): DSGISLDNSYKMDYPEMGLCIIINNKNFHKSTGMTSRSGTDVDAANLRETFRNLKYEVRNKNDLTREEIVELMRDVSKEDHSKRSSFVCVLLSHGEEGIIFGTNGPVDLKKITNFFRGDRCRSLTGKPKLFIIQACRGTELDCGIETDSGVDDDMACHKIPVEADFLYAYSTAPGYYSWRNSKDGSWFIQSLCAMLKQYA
# Luc interf = luminescence interference (SENP counter-screen); inhibition, % at 12.5 µM; Pre-incubated SENP8/Z-RLRGG-aminoluciferin, luciferase luminescence interference; shares compounds with SENP7 inh; 39% of 6,200 active;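 active = mean inhibition above about 50% when retested at one dose, limit read from the data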;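 also: plate controls were DMSO wells with completed reaction for no effect and substrate without enzyme for full effect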
# Starred values were filed as active, the others as inactive; nt = not tested or not shown.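 The calls were made as follows, unless noted: active = mean inhibition above about 50% in the one-dose retest (limit read from the data); inactive = the rest.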
SMILES,SENP8 block-1,SENP8 block-2,SENP7 inh,HSP90 inh,SENP6 block,SENP8 confirm,SENP6 confirm,SENP7 confirm,Casp3 SENP sel,Luc interf
Brc1ccccc1/C=N/Nc1ccccn1,3.2,34.9,86.4*,-1.4,-26.7,-6.3,3.1,9.6,9.9,-3.3
Cc1cccc(C)c1N=C1C(=O)Nc2ccccc21,15.5,1.9,2.7,3.1,7.4,nt,nt,nt,nt,nt
O=C(c1ccccc1)c1cnc(Nc2ccccc2Cl)s1,-276.1,48.8,54.0*,-2.0,74.5*,73.3*,75.6*,87.4*,46.6,52.6*
O=C(Nc1nc2c(s1)CCCC2)C1COc2ccccc2O1 (configuration not stated),20.1,59.2*,59.2*,50.9*,66.7*,74.8*,73.0*,91.8*,66.6*,31.9
O=C(ONC(=O)C1CCCCC1C(=O)NOC(=O)c1ccccc1)c1ccccc1 (configuration not stated),-3.5,nt,nt,nt,nt,nt,nt,nt,nt,nt
O=C(Nc1ccc(F)c(Cl)c1)c1ccccc1,-2.5,76.6*,82.7*,nt,78.3*,84.1*,81.6*,95.3*,78.1*,53.6*
C(=N\Nc1nc2ccccc2[nH]1)/c1ccccc1,-99.0,-13.8,2.1,-1.4,-20.6,nt,nt,nt,nt,nt
Clc1c(-c2nnc3n2CCCCC3)sc2ccccc12,14.3,-1.8,2.0,-5.8,3.7,nt,nt,nt,nt,nt
CCOc1cccc(C(=O)Nc2cccc(C(C)=O)c2)c1,13.0,-14.3,-7.1,-0.2,-8.6,nt,nt,nt,nt,nt
COc1ccc(/C=C2\Oc3ccccc3C2=O)cc1,-472.9,92.3*,97.1*,nt,92.7*,4.9,94.4*,101.0*,93.9*,87.9*
O=C(Nc1ccc(SC(F)F)cc1)c1ccccc1F,15.7,19.7,16.8,-0.6,50.0*,37.4,35.1,73.0*,41.4,62.9*
Cc1ccc(C)c(NC(=S)Nc2cccnc2)c1,-7.8,-1.3,9.4,-3.0,15.3,nt,nt,nt,nt,nt
CCc1ccc(-c2nc(-c3ccncc3)no2)cc1,26.3,80.0*,89.7*,-0.3,87.1*,84.1*,88.0*,97.0*,80.4*,66.6*
Cc1cc(C(=O)Nc2ccc3c(c2)OCO3)no1,9.2,4.2,33.3,-1.1,14.7,nt,nt,nt,nt,nt
Clc1ccc(COn2c(-c3ccc(Cl)cc3)nc3ccccc32)cc1,-0.3,4.1,-5.2,-0.8,18.4,nt,nt,nt,nt,nt
COc1ccc(OC(=O)c2ccncc2)cc1,20.0,-2.1,-4.1,-1.6,-15.2,nt,nt,nt,nt,nt
CCOC(=O)c1ccc(NCc2nc3ccccc3n2C)cc1,8.7,61.1*,79.1*,-1.0,46.4,82.1*,83.2*,95.9*,86.2*,83.2*
COc1ncccc1-c1nnn(-c2ccc(F)cc2)n1,2.2,67.0*,69.7*,2.7,72.8*,70.7*,75.0*,93.0*,80.9*,68.9*
COc1ccccc1NS(=O)(=O)c1cccc(-n2c(O)c(C=Nc3ccccc3C(=O)O)c3ccccc3c2=O)c1,2.3,21.4,6.4,2.9,51.6*,40.8,37.9,36.6,17.9,3.9
O=C(Nc1cccc(Cl)c1)c1ccccc1,8.4,41.6,47.5,nt,48.9,nt,nt,nt,nt,nt
CCc1noc(C)c1C(=O)N1CC(C)OC(C)C1 (configuration not stated),18.0,-0.3,3.1,-2.6,-2.6,nt,nt,nt,nt,nt
COc1ccc(OC)c(S(=O)(=O)Nc2cccc3ccccc23)c1,-17.8,11.2,-7.9,nt,12.4,nt,nt,nt,nt,nt
O=C(COC(=O)c1cccs1)c1ccc2c(c1)OCCO2,13.5,79.9*,13.9,7.3,94.9*,98.6*,99.4*,102.5*,96.9*,97.0*
Cc1cc(NS(=O)(=O)c2ccc(NC(=O)Nc3ccccc3)cc2)no1,19.6,22.7,33.0,-0.2,53.8*,34.2,30.4,67.1*,68.8*,30.2
C[C@]12C(=O)N(c3cccc(Cl)c3)C(=O)N1[C@@H]1c3ccccc3OC[C@@H]1[C@H]2c1ccccc1,14.2,5.3,6.4,nt,-4.9,nt,nt,nt,nt,nt
SMILES,SENP8 block-1,SENP8 block-2,SENP7 inh,HSP90 inh,SENP6 block,SENP8 confirm,SENP6 confirm,SENP7 confirm,Casp3 SENP sel,Luc interf
CSc1ncccc1C(=O)OCc1ccc(COC(=O)c2cccnc2SC)cc1,nt,nt,nt,-0.5,nt,nt,nt,nt,nt,nt
COc1ccc(NC(=O)c2ccc3c(c2)OCO3)cc1Cl,17.0,83.3*,93.3*,0.7,79.9*,5.2,88.0*,99.1*,88.0*,12.1
S=C(Nc1cccc(Cl)c1)NC1CCCCC1,27.1,-15.9,-2.8,-0.6,-18.9,nt,nt,nt,nt,nt
[O-]/C(=C(\C(=S)Nc1cccc2ccccc12)[n+]1ccccc1)c1cccs1,-362.1,12.1,22.9,-0.2,56.1*,6.9,12.0,-6.1,4.0,-2.5
Cc1ccc(C(=O)COC(=O)c2ccncc2)cc1[N+](=O)[O-],18.4,1.4,0.5,7.2,-1.1,nt,nt,nt,nt,nt
CNC(=O)c1[nH]nc2c1CCc1cc(OC)ccc1-2,22.0,-2.6,7.6,7.4,-39.5,nt,nt,nt,nt,nt
NC(=O)c1ccc(NC(=O)c2ccc3c(c2)OCO3)cc1,12.3,0.5,46.3,-1.9,9.1,nt,nt,nt,nt,nt
CC1(C(=O)O)CCCN(C(=O)c2ccc(OC(F)F)cc2)C1 (configuration not stated),20.8,nt,nt,nt,nt,nt,nt,nt,nt,nt
COc1ccc(S(=O)(=O)NCCC(C)C)cc1OC,-4.3,-8.1,88.4*,2.8,-5.4,14.2,12.8,9.0,1.8,2.8
CC(C)c1ccc2oc3nc(N)c(C(=O)O)cc3c(=O)c2c1,nt,96.2*,101.2*,3.6,97.0*,98.3*,99.0*,101.7*,97.1*,91.3*
COc1cccc(C(=O)Oc2ccc3ccc(O)cc3c2)c1,nt,38.2,37.8,1.4,68.7*,45.8,63.6*,80.0*,17.0,12.9
CC(=O)Nc1cccc(C(=O)OCC(=O)c2ccccc2Cl)c1,13.2,46.7,61.4*,-2.8,-3.1,72.2*,38.8,89.2*,69.9*,73.6*
COc1ccc(C(=O)Nc2ccc(N3CCOCC3)cc2)cc1OC,22.7,81.9*,88.9*,2.0,89.2*,57.8*,85.8*,96.9*,95.1*,19.7
C[C@H](NC(=O)[C@@H]1CSC2c3ccccc3C(=O)N21)C(=O)NC1CCCC1 (some centres not stated),-3.0,-6.4,-0.8,-7.0,-8.4,nt,nt,nt,nt,nt
NC(=S)Nc1cccc2cnccc12,-0.6,0.5,4.7,0.2,1.9,nt,nt,nt,nt,nt
O=C(Nc1ccc(N2CCCCCC2)cc1)c1ccc[nH]1,-5.4,56.1*,32.6,nt,66.1*,11.1,9.1,-1.8,-1.0,35.4

# Screening results (PubChem)
